Compounds with a hit are over-represented: about 8.3% of the library has one in this group of screens.
FBPA Giardia inh: inhibitors of Giardia lamblia fructose-1,6-bisphosphate aldolase; A8B2U2; purified Giardia FBPA; Potency, µM (titrated, usually from 59.6 µM), inactives show at the top dose activity, negative = inhibition, most hits filed as inhibitors; 0.71% of 290,000 active; AID 2451; note: potency is the fitted concentration of half-maximal effect; nearly all actives have a fitted effect of over 55% in size
Target sequence (A8B2U2 whole entry, looked up): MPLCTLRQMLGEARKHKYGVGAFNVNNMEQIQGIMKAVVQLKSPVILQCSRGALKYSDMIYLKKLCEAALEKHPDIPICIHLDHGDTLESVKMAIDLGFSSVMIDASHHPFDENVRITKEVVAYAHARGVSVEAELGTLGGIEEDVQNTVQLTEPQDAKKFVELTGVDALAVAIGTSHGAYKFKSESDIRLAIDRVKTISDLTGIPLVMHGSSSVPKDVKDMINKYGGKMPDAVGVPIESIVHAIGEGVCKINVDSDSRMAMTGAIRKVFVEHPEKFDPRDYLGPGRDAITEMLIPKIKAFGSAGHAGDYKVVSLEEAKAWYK
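40 nM FBPA preincubated 10 min at RT with compound (up to 57.5 uM final), then substrate plus GAPDH/TPI/NAD/arsenate coupling and diaphorase/resazurin added. Fluorescence read after 20 min at RT, 525/598 nm.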
HCV inhibitor: HCV inhibition. Huh7.5.1 HCVcc-Cre infection, luciferase reporter, 44 h. Potency, µM (doses to about 41.8 µM), inactives show top-dose activity change, negative = inhibition, usual class: inhibitors. 3.4% of 340,000 active; note: potency is the fitted concentration of half-maximal effect
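Compounds are dispensed onto cells plated 4 h earlier at 1,000 per well, with HCVcc-Cre virus (about 0.5 moi) added next. Following 44 h of culture, luminescent signal is measured for 15 sec after 15 min with substrate at room temperature.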
HCMV inh: inhibitors of human cytomegalovirus. HFF cells, HCMV-luciferase reporter, 72 h; active compounds read low. activity change, negative = inhibition, % at 57.5 µM. 4.5% of 410,000 active; in the data active = activity change below about -60%; inconclusive = no clear call, values can overlap the other calls; inactive = above about -39%
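After 16 h attachment at 37C, HFF cells received test compound and HCMV-luciferase (1 PFU/cell); reporter luminescence read 72 h later, data normalized against buffer-only and known inhibitor Salinomycin.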
LASV entry inh: inhibitors of Lassa virus binding or cell entry; Lassa virus pseudotype entry inhibition, cell reporter; Potency, µM (series often up to 37.9 µM), without a hit: top-dose activity change, negative = inhibition, hits mostly inhibitors; 1.2% of 300,000 active; calls by dose curve; tested in HEK293 cells; note: potency is the fitted concentration of half-maximal effect; nearly all actives have a fitted effect of over 50% in size
MARV entry inh: Marburg virus entry inhibition. Marburg virus pseudotyped entry inhibition, cell reporter. Potency, µM (top dose mostly 37.8 µM), for inactives: at the highest dose activity change, negative = inhibition, hits mostly inhibitors. AID 540276. 1.8% of 300,000 active; calls by dose curve; tested in HEK293 cells; note: potency is the fitted concentration of half-maximal effect
FMDV inh: foot and mouth disease virus antiviral activity | FMDV antiviral cell-based qHTS | 1.2% of 410,000 active | Potency, µM (highest dose often 57.9 µM), inactives show at the highest dose activity change, negative = inhibition, usual class: inhibitors; calls by dose curve; tested in HEK293T cells; note: read-out not given here; potency is the fitted concentration of half-maximal effect; nearly all actives have a fitted effect of over 45% in size
The depositor's hits bear a star; [ ] = remark or other dose. Unless noted, calls come from the whole dose curve; as a rule, active = well fitted curve in the direction sought with a large enough effect; inconclusive = small, poorly fitted or top-dose-only effect, or another doubt; inactive = no such curve, though single readings can be large; an effect the other way counts as inactive or inconclusive. % is set by controls: 0 for no effect and ±100 for the full control effect.

Screening Cc1nc(NC(=O)c2ccc([N+](=O)[O-])cc2Cl)sc1C(=O)N(C)C returned FBPA Giardia inh -16%, HCV inhibitor 1%, HCMV inh 1, LASV entry inh -2%, MARV entry inh -31% and FMDV inh 10%.
Screening O=C(/C=C/c1ccccc1)NCCN1CCOCC1 returned FBPA Giardia inh 1%, HCV inhibitor 7%, HCMV inh -9, LASV entry inh 15%, MARV entry inh inconclusive and FMDV inh -5%.
Screening CCC(CO)Oc1cc(NCc2ccccc2C(F)(F)F)c2ncn(C(C)C)c2c1 (stereo unspecified) returned HCV inhibitor 1.3µM*, HCMV inh 70 and FMDV inh -21%.
CC(C)N1CCC2(CC1)N=C(c1ccc3c(c1)OCO3)CC(c1cc(Cl)ccc1O)N2 (stereo unspecified) was read as FBPA Giardia inh 2%, HCV inhibitor inconclusive, HCMV inh -81*, LASV entry inh inconclusive, MARV entry inh -28% and FMDV inh inconclusive.
`Cc1c(Cc2ccc3c(c2)OCO3)sc(NC(=O)c2ccc3ccccc3c2)c1C(N)=O` gave FBPA Giardia inh 0%, HCV inhibitor inconclusive, HCMV inh 25, LASV entry inh -9%, MARV entry inh 0% and FMDV inh 12%.
Screening COc1ccc2nc(NCc3ccccc3)[nH]c2c1 returned FBPA Giardia inh 1%, HCV inhibitor inconclusive, HCMV inh 104, LASV entry inh inconclusive, MARV entry inh -23% and FMDV inh 34%.
Screening COc1ccc(/C=C/C(=O)c2ccccc2)cc1Cn1nnc2ccccc21 returned FBPA Giardia inh 0%, HCV inhibitor 3.5µM*, HCMV inh -34, LASV entry inh -22%, MARV entry inh inconclusive and FMDV inh inconclusive.
Screening COc1cccc(Cn2c(=O)cnc3cnc(N4CCOCC4)nc32)c1 returned FBPA Giardia inh 1% and FMDV inh -6%.
Screening COc1ccc(-n2c(C)cc(/C=C3/SC(=S)N(C)C3=O)c2C)cc1 returned FBPA Giardia inh -5%, HCV inhibitor 12%, HCMV inh inconclusive, LASV entry inh 4%, MARV entry inh inconclusive and FMDV inh 11%.
For CC(O)(COc1ccccc1)c1ccc2c(c1)CN(C/C=C/c1ccco1)CCO2 (stereo unspecified) the results were FMDV inh -5%.
`CNCC(O)Cn1c2c(c3ccccc31)CCCC2` (stereo unspecified) gave FBPA Giardia inh 2%, HCV inhibitor 10µM*, HCMV inh 0, LASV entry inh -26%, MARV entry inh inconclusive and FMDV inh -13%.
For Cc1ccc(C2=CC(c3ccc(Cl)cc3)n3nc(-c4ccc(C)cc4)nc3N2)cc1 (stereo unspecified) the results were HCMV inh -38, LASV entry inh inconclusive, MARV entry inh inconclusive and FMDV inh -13%.
For Clc1ccc(CN(Cc2ccccc2)C(c2cccs2)c2nnnn2C2CCCC2)cc1 (stereo unspecified) the results were FBPA Giardia inh 1%, HCV inhibitor -19%, HCMV inh -19, LASV entry inh -23%, MARV entry inh 3%[46.1 µM] and FMDV inh -25%.
`CCOc1ccc2nc(NC3=NC(c4ccc(OC)cc4)CC(=O)N3)nc(C)c2c1` (stereo unspecified) gave FBPA Giardia inh -1%, HCV inhibitor 8.9µM*, HCMV inh -70*, LASV entry inh inconclusive and MARV entry inh inconclusive.
Screening Oc1ccccc1C=NNC(=S)Nc1ccc(F)cc1 returned HCV inhibitor inconclusive, HCMV inh -83*, LASV entry inh inconclusive, MARV entry inh inconclusive and FMDV inh 34%.
`COC(=O)[C@@]1(Cc2ccc(OC)cc2)[C@H]2c3cc(C(=O)N(C)C)n(CCc4c[nH]c5ccc(O)cc45)c3C[C@H]2CN1C(=O)c1ccccc1` gave FBPA Giardia inh -5%.
`O=C(COc1ccc(Cl)cc1)Nc1nc(-c2cccs2)cs1` gave FBPA Giardia inh -6%, HCV inhibitor 14%, HCMV inh -9, LASV entry inh inconclusive, MARV entry inh -18% and FMDV inh inconclusive.
Fc1cccc(F)c1-n1c(CN2CCOCC2)csc1=S was read as FBPA Giardia inh 0%, HCV inhibitor -6%, HCMV inh 2 and FMDV inh -21%.
Screening CCOC(=O)C1CCN(C(=O)c2ccc3c(c2)NC(=O)/C(=C\c2cccc(C)c2)S3)CC1 returned FBPA Giardia inh -18%, HCV inhibitor 11µM*, HCMV inh -10 and FMDV inh -14%.
COCCn1c(=O)c(-c2ccc(OC)cc2)nc2cnc(Nc3cccc(OC)c3)nc21 was read as FBPA Giardia inh 0% and FMDV inh -10%.
For Cc1ccc(C(=O)Nc2cccc(-c3nc(CNC(=O)C4CCCCC4)c(C)o3)c2)s1 the results were FMDV inh 30%.
For COc1ccc2c(c1)C(CC(C)=O)N(c1ccc(-c3cccs3)cc1)C(c1ccsc1)=C2 (stereo unspecified) the results were HCMV inh -90* and FMDV inh -10%.
For COc1ccc(C2=NS(=O)(=O)N(C)C(C(=O)N3CCc4ccccc4C3)=C2)cc1OC the results were FBPA Giardia inh 7%, HCV inhibitor 10µM*, HCMV inh -28 and FMDV inh 28µM*.
CCOC(=O)c1c(NC(=O)CN(CC)CC)sc2c1CCN(C(=O)OCC)C2 was read as FBPA Giardia inh -1%, HCV inhibitor 2.8µM*, HCMV inh inconclusive, LASV entry inh inconclusive, MARV entry inh inconclusive and FMDV inh inconclusive.
`Cc1cc(C)c(S(=O)(=O)NCCc2csc3nc(-c4ccc(Cl)cc4)nn23)c(C)c1` gave HCMV inh -66*, LASV entry inh -1%[46.1 µM] and FMDV inh 4%.
Screening CC1=Nc2ccccc2/C1=C/c1c(O)n(C)c(=O)[nH]c1=O returned FBPA Giardia inh -18%, HCV inhibitor 17%, HCMV inh 53, LASV entry inh 6%, MARV entry inh inconclusive and FMDV inh 32µM*.

Screening data deposited in PubChem BioAssay by National Center for Advancing Translational Sciences (NCATS).
